{"source": "PubChem BioAssay AID1159577", "about": "(Broad Institute, 2015)", "note": "About 240 (18%) of roughly 1,300 compounds were called active. Another 8% or so got no clear call; they are omitted. A selection follows. Entries with a potency or affinity are not part of this list. A number with no mark means an inactive call. The rule behind the calls is not given here.", "data": [{"assay": "HepG2 cell cytotoxicity, dose response, cytotoxicity control, cherry-picked samples (AID 1159577);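 note: 0% = neutral control wells and -100% = positive control wells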", "conditions": "HepG2 cytotoxicity counterscreen, plate reader; series mostly up to 19.5 µM; activity change, negative = cytotoxicity: at the top concentration", "values": [{"smiles": "COc1ccc2c3c([nH]c2c1)[C@H](CO)N(C(=O)C1CCCCC1)CC31CCN(Cc2nccs2)CC1", "activity change, negative = cytotoxicity": "40.4%"}, {"smiles": "COc1ccc2c3c([nH]c2c1)[C@@H](CO)N(C(=O)C1CCCCC1)CC31CCN(Cc2nccs2)CC1", "activity change, negative = cytotoxicity": "2.26%"}, {"smiles": "COc1ccc2c3c(n(C)c2c1)[C@H](CO)N(C(=O)C1CC1)CC31CN(C(=O)C2CCOCC2)C1", "activity change, negative = cytotoxicity": "-8.82% [at 21 µM]"}, {"smiles": "COc1ccc2c3c(n(C)c2c1)[C@@H](CO)N(C(=O)C1CC1)CC31CCN(C(=O)Nc2cccc(F)c2)CC1", "activity change, negative = cytotoxicity": "8.54%"}, {"smiles": "O=C(C[C@@H]1C[C@H]2c3cc(NS(=O)(=O)c4ccc(F)cc4)ccc3O[C@H]2[C@H](CO)O1)N1CCc2ccccc2C1", "activity change, negative = cytotoxicity": "2.2%"}, {"smiles": "COc1cccc(CN2[C@@H](CO)[C@H](c3ccccc3)C23CN(C(=O)C2CCOCC2)C3)c1", "activity change, negative = cytotoxicity": "-7.26%"}, {"smiles": "CN(C)c1ccc2c(c1)[C@H]1C[C@H](CC(=O)NCc3ccc(Oc4ccccc4)cc3)O[C@H](CO)[C@H]1O2", "activity change, negative = cytotoxicity": "-25.6%"}, {"smiles": "CCCC(=O)N1CCC2(CC1)CN(S(=O)(=O)c1ccc(C)cc1)[C@@H](CO)c1[nH]c3cc(OC)ccc3c12", "activity change, negative = cytotoxicity": "-5.02%"}, {"smiles": "C[C@H]1CN([C@@H](C)CO)C(=O)c2c(c3ccccc3n2C)-c2ccccc2CO[C@@H]1CN(C)C(=O)Nc1ccc(-c2ccccc2)cc1", "activity change, negative = cytotoxicity": "16.4%"}, {"smiles": "O=C(Nc1ccc(C(F)(F)F)cc1)N1[C@@H]2CNC[C@H]1C2c1ccc(/C=C/c2ccccc2)cc1", "note": "(some centres undefined)", "activity change, negative = cytotoxicity": "3.2% [at 21 µM]"}, {"smiles": "O=S(=O)(Cc1ccccc1)N1[C@H](CO)[C@@H](c2ccccc2)C12CN(CCC(F)(F)F)C2", "activity change, negative = cytotoxicity": "10.8% [at 21 µM]"}, {"smiles": "CC(C)(C)[S@@](=O)N1Cc2cc(C(=O)NCCN3CCCCC3)nc(-c3cccc(-c4cccc(C#N)c4)c3)c2[C@H]1CCO", "activity change, negative = cytotoxicity": "13.2%"}, {"smiles": "COc1ccc(C#Cc2ccc3c(c2)[C@H]2[C@H](CCN2C(=O)C2CCC2)[C@@H](CO)N3)cc1", "activity change, negative = cytotoxicity": "5.22%"}, {"smiles": "CN(C)CC(=O)N1[C@H](CO)[C@H](c2ccc(C#CC3CCCCC3)cc2)[C@@H]1C#N", "activity change, negative = cytotoxicity": "-13.4%"}, {"smiles": "C[C@@H]1CN([C@H](C)CO)C(=O)c2cccc(NS(=O)(=O)c3ccccc3)c2O[C@H]1CN(C)Cc1ccc(-c2ccccc2)cc1", "activity change, negative = cytotoxicity": "9%"}, {"smiles": "C/C=C/c1ccc([C@@H]2[C@H](CO)N(CC3CC3)C23CN(C(=O)c2ccc4c(c2)OCO4)C3)cc1", "activity change, negative = cytotoxicity": "0.389%"}, {"smiles": "O=C(C[C@H]1CC[C@@H]2[C@H](COC[C@@H](O)CN2C(=O)Nc2ccc3c(c2)OCO3)O1)N1CCN(c2ccccc2)CC1", "activity change, negative = cytotoxicity": "-4.46%"}, {"smiles": "O=C(c1ccc(F)cc1)N1CC(=O)N2[C@H](CO)[C@@H](c3ccc(/C=C/c4ccccc4)cc3)[C@@H]2C1", "activity change, negative = cytotoxicity": "-4.72%"}, {"smiles": "N#Cc1ccc(-c2ccc([C@@H]3[C@@H]4CN(C(=O)Nc5ccc6c(c5)OCO6)C[C@H]3N4)cc2)cc1", "activity change, negative = cytotoxicity": "16.2% [at 21 µM]"}, {"smiles": "CN(C)C(=O)c1cccc(-c2ccc3c(c2)[C@H]2[C@H](CCN2C(=O)C2CC2)[C@@H](CO)N3)c1", "activity change, negative = cytotoxicity": "-3.67%"}, {"smiles": "C/C=C/c1ccc([C@@H]2[C@H](CO)N(CC3CCCC3)C23CN(C(=O)CC2CC2)C3)cc1", "activity change, negative = cytotoxicity": "3.95%"}, {"smiles": "CCC(=O)N1CCC2(CC1)CN(S(=O)(=O)c1ccccc1)[C@@H](CO)c1[nH]c3cc(OC)ccc3c12", "activity change, negative = cytotoxicity": "9.94%"}, {"smiles": "N#C[C@@H]1[C@H](c2ccccc2-c2cccc(F)c2)[C@H](CO)N1C(=O)C1CCCC1", "activity change, negative = cytotoxicity": "10.2%"}, {"smiles": "C[C@H](CO)N1C[C@H](C)[C@H](CN(C)S(=O)(=O)c2cccs2)OCc2ccccc2-c2c(n(C)c3ccccc23)C1=O", "activity change, negative = cytotoxicity": "23.9%"}, {"smiles": "COc1cccc(C#Cc2cnc3c(c2)C(=O)N([C@H](C)CO)C[C@H](C)[C@@H](CN(C)C(=O)C2CCCCC2)O3)c1", "activity change, negative = cytotoxicity": "13.6%"}, {"smiles": "C[C@@H]1CN([C@@H](C)CO)C(=O)c2cc(C#Cc3ccccc3)cnc2O[C@H]1CN(C)C(=O)CN(C)C", "activity change, negative = cytotoxicity": "15.6%"}, {"smiles": "C[C@@H]1CN([C@H](C)CO)C(=O)c2cc(C#CCc3ccccc3)cnc2O[C@H]1CN(C)C(=O)C1CCC1", "activity change, negative = cytotoxicity": "27.8%"}, {"smiles": "COc1cccc(C#Cc2cnc3c(c2)C(=O)N([C@@H](C)CO)C[C@H](C)[C@@H](CN(C)C(=O)C2CCCCC2)O3)c1", "activity change, negative = cytotoxicity": "-0.176%"}, {"smiles": "C[C@@H]1CN([C@H](C)CO)C(=O)c2cc(C#Cc3cccc(F)c3)cnc2O[C@@H]1CN(C)C(=O)C1CCCCC1", "activity change, negative = cytotoxicity": "14.4%"}, {"smiles": "C[C@H](CO)N1C[C@H](C)[C@H](CN(C)C(=O)C2CCCCC2)Oc2ncc(C#Cc3cccc(F)c3)cc2C1=O", "activity change, negative = cytotoxicity": "12.7%"}, {"smiles": "C[C@@H]1CN([C@@H](C)CO)C(=O)c2cc(C#Cc3ccccc3)cnc2O[C@H]1CN(C)C(=O)CCN1CCCCC1", "activity change, negative = cytotoxicity": "-30.7%"}, {"smiles": "C[C@H]1CN([C@@H](C)CO)C(=O)c2cc(C#Cc3cccc(F)c3)cnc2O[C@@H]1CN(C)C(=O)C1CCCCC1", "activity change, negative = cytotoxicity": "13.3%"}, {"smiles": "COCC(=O)Nc1ccc2c(c1)OC[C@H](C)N(Cc1ccncc1)C[C@H](C)[C@@H](OC)CN(C)C2=O", "activity change, negative = cytotoxicity": "7.21%"}, {"smiles": "C[C@H](CO)N1C[C@H](C)[C@H](CN(C)C(=O)C2CC2)Oc2cc(C#Cc3ccccc3)ccc2S1(=O)=O", "activity change, negative = cytotoxicity": "-10.6%"}, {"smiles": "C[C@@H]1CN([C@@H](C)CO)C(=O)c2c(c3ccccc3n2C)-c2ccccc2CO[C@H]1CN(C)Cc1cccc(C(=O)Nc2ccccc2N)c1", "activity change, negative = cytotoxicity": "0.959%"}, {"smiles": "CO[C@H]1CN(C)C(=O)c2ccc(NS(=O)(=O)CC(F)(F)F)cc2OC[C@@H](C)N(Cc2nccs2)C[C@H]1C", "activity change, negative = cytotoxicity": "23.1%"}, {"smiles": "COc1ccccc1-c1cccc(-c2nc(C(=O)Nc3nccs3)cc3c2[C@H](CCO)N(C(C)=O)C3)c1", "activity change, negative = cytotoxicity": "3.78%"}, {"smiles": "C[C@@H]1CN([C@@H](C)CO)C(=O)c2ccccc2-c2ccccc2CO[C@H]1CN(C)C(=O)Nc1cccc(Cl)c1Cl", "activity change, negative = cytotoxicity": "16.1%"}, {"smiles": "COc1ccc(CN2C[C@@H](C)[C@H](OC)CN(C)C(=O)c3cc(NC(=O)c4nc5ccccc5s4)ccc3OC[C@H]2C)cc1", "activity change, negative = cytotoxicity": "-2.5% [at 21 µM]"}, {"smiles": "CCCN(C)C[C@H]1Oc2ncc(C#Cc3ccccc3OC)cc2C(=O)N([C@H](C)CO)C[C@H]1C", "activity change, negative = cytotoxicity": "-14.8%"}, {"smiles": "CCCN(C)C[C@H]1Oc2ncc(C#Cc3ccc(F)cc3)cc2C(=O)N([C@@H](C)CO)C[C@H]1C", "activity change, negative = cytotoxicity": "-9.44%"}, {"smiles": "COc1cccc(NC(=O)N2[C@@H](CO)[C@@H](c3ccccc3)[C@@H]2CNC(C)C)c1", "activity change, negative = cytotoxicity": "0.63%"}, {"smiles": "C[C@@H]1CN([C@@H](C)CO)C(=O)c2cccc(NC(=O)Nc3ccccc3)c2O[C@@H]1CN(C)C(=O)Nc1ccccc1", "activity change, negative = cytotoxicity": "-10.5%"}, {"smiles": "COc1ccc2c3c([nH]c2c1)[C@@H](CO)N(C(=O)Nc1cccc(F)c1)CC31CN(CC2CCOCC2)C1", "activity change, negative = cytotoxicity": "-16.3%"}, {"smiles": "COc1ccc2c3c([nH]c2c1)[C@H](CO)N(C(=O)Nc1ccc(F)cc1)CC31CCN(S(=O)(=O)c2cccc(F)c2)CC1", "activity change, negative = cytotoxicity": "-1.31%"}, {"smiles": "COc1ccc2c3c([nH]c2c1)[C@H](CO)N(C(=O)Nc1ccc(F)cc1)CC31CCN(Cc2cc(-c3ccccc3)on2)CC1", "activity change, negative = cytotoxicity": "-22.1%"}, {"smiles": "COc1ccc2c3c([nH]c2c1)[C@H](CO)N(C(=O)Nc1ccc(F)cc1)CC31CCN(C(=O)c2ccccn2)CC1", "activity change, negative = cytotoxicity": "16.5%"}, {"smiles": "O=C(C1CCCCC1)N1[C@H](CO)[C@@H](c2ccccc2)C12CN(Cc1cccc(Cl)c1)C2", "activity change, negative = cytotoxicity": "-17.7%"}, {"smiles": "CN(C)c1ccc2c(c1)[C@@H]1C[C@@H](CC(=O)NCc3cc(F)ccc3F)O[C@@H](CO)[C@@H]1O2", "activity change, negative = cytotoxicity": "-2.86%"}, {"smiles": "CC(C)(C)[S@](=O)N1Cc2cc(C(=O)N[C@@H]3CCN(Cc4ccccc4)C3)nc(-c3cccc(-c4cccnc4)c3)c2[C@@H]1CCO", "activity change, negative = cytotoxicity": "25% [at 21 µM]"}, {"smiles": "C/C=C/c1ccc2c(c1)[C@@H]1[C@@H](CCN1C(=O)C1CCCC1)[C@H](CO)N2", "activity change, negative = cytotoxicity": "24.7%"}, {"smiles": "O=C(C1CCCC1)N1CC2(C1)[C@@H](c1ccccc1)[C@H](CO)N2Cc1ccc(Cl)cc1", "activity change, negative = cytotoxicity": "5.85% [at 21 µM]"}, {"smiles": "CO[C@@H]1CN(C)C(=O)c2cc(NC(=O)Nc3ccc(C(F)(F)F)cc3)ccc2OC[C@H](C)NC[C@H]1C", "activity change, negative = cytotoxicity": "-34.1%"}, {"smiles": "CO[C@@H]1CN(C)C(=O)c2cc(NC(=O)Nc3cccc(Cl)c3)ccc2OC[C@@H](C)NC[C@@H]1C", "activity change, negative = cytotoxicity": "-5.39%"}, {"smiles": "CO[C@@H]1CN(C)C(=O)c2cc(NC(=O)Nc3cccc(Cl)c3)ccc2OC[C@H](C)NC[C@H]1C", "activity change, negative = cytotoxicity": "-4.09%"}, {"smiles": "CO[C@@H]1CN(C)C(=O)c2cc(NC(=O)Nc3ccc(C(F)(F)F)cc3)ccc2OC[C@@H](C)NC[C@@H]1C", "activity change, negative = cytotoxicity": "-9.95%"}, {"smiles": "CO[C@@H]1CN(C)C(=O)c2cc(NC(=O)Nc3ccc(C(F)(F)F)cc3)ccc2OC[C@H](C)NC[C@@H]1C", "activity change, negative = cytotoxicity": "-6.48%"}, {"smiles": "CO[C@H]1CN(C)C(=O)c2cc(NC(=O)Nc3cccc(Cl)c3)ccc2OC[C@H](C)NC[C@H]1C", "activity change, negative = cytotoxicity": "-15.7%"}, {"smiles": "CO[C@H]1CN(C)C(=O)c2cc(NC(=O)Nc3ccc(C(F)(F)F)cc3)ccc2OC[C@H](C)NC[C@H]1C", "activity change, negative = cytotoxicity": "5.35%"}, {"smiles": "Cc1ccccc1S(=O)(=O)N1[C@H](CO)[C@@H](c2ccc(C#CC3CC3)cc2)[C@@H]1C#N", "activity change, negative = cytotoxicity": "19.9%"}, {"smiles": "CCCNC(=O)N1[C@H](C#N)[C@H](c2ccc(-c3ccccc3F)cc2)[C@@H]1CO", "activity change, negative = cytotoxicity": "-24%"}, {"smiles": "COc1ccc(C#Cc2cnc3c(c2)C(=O)N([C@H](C)CO)C[C@H](C)[C@H](CN(C)S(=O)(=O)c2cccc(F)c2)O3)cc1OC", "activity change, negative = cytotoxicity": "2.52%"}, {"smiles": "COc1ccc(CN2CC3(CCN(C(=O)c4ccccc4)CC3)c3c([nH]c4cc(OC)ccc34)[C@@H]2CO)cc1", "activity change, negative = cytotoxicity": "-8.87%"}, {"smiles": "O=C(c1ccc(F)cc1)N1CC(=O)N2[C@H](CO)[C@H](c3ccc(-c4cccnc4)cc3)[C@H]2C1", "activity change, negative = cytotoxicity": "10.8%"}, {"smiles": "O=C(C1CCOCC1)N1[C@H](CO)[C@@H](c2ccccc2)C12CN(Cc1cccc(Cl)c1)C2", "activity change, negative = cytotoxicity": "15.3%"}, {"smiles": "COc1ccc(-c2ccc([C@@H]3[C@H]4CN(C(=O)NC(C)C)CC(=O)N4[C@H]3CO)cc2)cc1", "activity change, negative = cytotoxicity": "1.65%"}, {"smiles": "COc1ccc2c3c(n(C)c2c1)[C@H](CO)N(C(=O)Nc1ccc(F)cc1)CC31CCN(S(=O)(=O)c2cccc(F)c2)CC1", "activity change, negative = cytotoxicity": "-7.75%"}, {"smiles": "CN1c2ccc(-c3cccc(C#N)c3)cc2[C@H]2[C@H](CCN2S(=O)(=O)c2ccccc2F)[C@H]1CO", "activity change, negative = cytotoxicity": "27.2%"}, {"smiles": "CCCN(C)C[C@@H]1Oc2cc(C#Cc3cccnc3)ccc2S(=O)(=O)N([C@H](C)CO)C[C@@H]1C", "activity change, negative = cytotoxicity": "-7.54%"}]}]}
